Among the data in PubChem BioAssay (NCI) are growth values, retold here.

About 83,000 compounds went through this panel and 20% of them were active in at least one assay; those are over-represented in the sample as a whole.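 For each line, cells grew in 96-well plates with the test compound present at a single concentration for 48 hours.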 A number with no mark means an inactive call. The source made the active and inactive calls. Rule for the calls: active = growth percent below 10; inactive = the rest.

This test deals with CCRF-CEM leukemia. The test can be described thus: NCI-60 one-dose screen, 48 h (100 = growth as untreated, 0 = no growth, -100 = all killed). The following applies: 10 µM unless noted.
With `Cn1nc(C(F)(F)F)cc1-c1cc(Cl)c(OCc2ccc(Cl)cc2)c(-c2ccc(Cl)c(C(F)(F)F)c2)c1O`, the growth is 9.85% (active).

In the case of `CC(=O)O[C@H]1[C@H](CC#CC#CC[C@@H]2C[C@]3(C)[C@H]4CC=C5[C@H]6[C@@H](C)[C@H](C)CC[C@]6(C(=O)NCCN(CCN)CCN)CC[C@@]5(C)[C@]4(C)CC[C@H]3C(C)(C)[C@H]2OC(C)=O)C[C@]2(C)[C@H]3CC=C4[C@H]5[C@@H](C)[C@H](C)CC[C@]5(C(=O)NCCN(CCN)CCN)CC[C@@]4(C)[C@]3(C)CC[C@H]2C1(C)C`, the growth is 19.8%.

For `CC(=O)c1ccc(Nc2nc(Cl)nc(Oc3c(Cl)cccc3Cl)n2)cc1`, the growth was 91%.

Regarding `Oc1[nH]c2ccccc2c1/C=c1/ccc2c(c1)N=C(c1ccc(C(F)(F)F)cc1)N=2`, the growth was 8.28% (active).

Regarding `Brc1cccc(-n2ncc3c(Nc4ccc(-c5nnc(-c6ccccc6)o5)cc4)ncnc32)c1`, the growth was 118%.

With `CCNC(=S)N(Cc1ccccc1)Cc1ccccc1`, the growth was 132%.

`COc1cccc(CC(C)=C(c2ccc(OCCCN(C)C)cc2)c2ccc(OCCCN(C)C)cc2)c1`: the growth is -53.3% (active).

For `N[C@@H](CO)C(=O)O`, the growth was 94.8%.

As for `O=C(c1ccc(C(F)(F)F)c(Cl)c1)N(Cc1ccc(Cl)cc1)c1ccc(-c2cc(C(F)(F)F)[nH]n2)c(O)c1`, the growth was 10.4%.

Take `c1ccc(C(Nc2ccccn2)(c2ccccc2)c2ccccc2)cc1`: the growth is 81.2%.

Take `CC[C@H](Nc1nc(N)nc(N)c1Cl)c1nc2cccc(NCc3ccc(C(=O)NO)cc3)c2c(=O)n1-c1ccccc1`: the growth is 7.44% (active).

Regarding `N#Cc1nc(-c2ccc(Cl)cc2)cc(-c2ccc(Nc3nc(N4CCCCC4)nc(N4CCCCC4)n3)cc2)c1N`, the growth is 107%.

In the case of `C#CC[C@@H]1C[C@]2(C)[C@H]3CC=C4[C@H]5[C@@H](C)[C@H](C)CC[C@]5(C(=O)NCCCCN)CC[C@@]4(C)[C@]3(C)CC[C@H]2C(C)(C)[C@H]1OC(C)=O`, the growth is 30%.

With `Cn1nc(C(F)(F)F)cc1-c1c[nH]c(OCc2ccc(Cl)cc2)c(-c2ccc(Cl)c(C(F)(F)F)c2)c1=O`, the growth is 10.5%.

With `COc1ccc(NC(=O)c2ccc(C(F)(F)F)nc2Nc2ccc(Cl)cc2C)cc1Cl`, the growth is 11%.

In the case of `O=C(Cn1nncc1CN1C(=O)CSC1=O)Nc1ccc(F)cc1`, the growth was 97.4%.

With `COc1ccc(NC(=O)/C=C/c2ccc(Cl)c(Cl)c2)cn1`, the growth is 32.9%.

Consider `CCCCNCC(O)c1cc(-c2ccc(C(F)(F)F)cc2)nc(-c2ccc(C(F)(F)F)cc2)c1` (stereo not drawn), for which the growth was -36.4% (active).

For the compound `CCCc1cc2c(cc1CN(Cc1cc3c(cc1CCC)OCO3)C(=N)OCC)OCO2`, the growth was 80.4%.

Turning to `CCCNC(=S)N/N=C(\C)c1ccccn1`, the growth is 15.9%.

Turning to `C#CC[C@@H]1C[C@]2(C)[C@H]3CC[C@@H]4[C@H]5C(C(=C)C)CC[C@]5(C(=O)NCCCN5CCN(CCCN)CC5)CC[C@@]4(C)[C@]3(C)CC[C@H]2C(C)(C)[C@H]1OC(C)=O` (stereo partly drawn), the growth is -29.6% (active).

As to `COc1cc2nccc(Oc3ccc(NC(=O)C4(C(=O)Nc5c(F)cc(F)cc5F)CC4)cc3)c2cc1Oc1ccc(N)cn1`, the growth is 70.9%.

Take `COc1ccc2[nH]c(C(=O)OCc3ccc4cccc(O)c4n3)cc2c1`: the growth is 4.41% (active).

As to `CCOCC(O)(c1ccc(Cl)cc1)c1ccc(Cl)cc1`, the growth is 96.1%.

With `Cc1cc(C)cc(NC(=O)Cn2nncc2CN2C(=O)CSC2=O)c1`, the growth was 113%.

In the case of `Cc1ccc(NC(=O)Cn2nncc2CN2C(=O)CSC2=O)cc1C`, the growth was 106%.

As to `COC(=O)/C=C/c1cc(OC(C)=O)c2c(c1)[C@@H](C(=O)OC)[C@H](c1ccc(OC(C)=O)c(OC(C)=O)c1)O2`, the growth was 6.74% (active).

`N=c1n(Cc2ccccc2)c(N)cc(=O)n1Cc1ccccc1`: the growth was 21.4%.

Take `CC(C)[C@H](CN)NC[C@H](C)NS(=O)(=O)c1ccc(C(C)(C)C)cc1`: the growth was 91.5%.

`COc1ccc(/C(=C\c2ccc3c(c2)OCO3)C(=O)Nc2nc3ccccc3s2)cc1`: the growth is 95.4%.

In the case of `Cc1ccc(-c2cnc3sc4ccc(Cl)cc4n23)cc1`, the growth is 106%.

For `COc1cc(C2Nc3ccccc3S2)cc(CN2CCOCC2)c1O` (stereo not drawn), the growth was 80.1%.

Regarding `CC1=C(O)C(=O)C(c2c(C)cc(C)c(Br)c2C)=C(O)C1=O`, the growth is 43.1%.
